In PubChem BioAssay AID686979 (National Center for Advancing Translational Sciences (NCATS), 2013):
About 50,000 (12%) of roughly 420,000 compounds were called active. Where a call stands in place of a potency, no number is given. Roughly 26% stayed inconclusive and do not appear here. This is one part of a sample in which actives are shown more often than they occur. Calls follow the shape of the dose curve; as a rule, active = well fitted inhibition curve with a large enough effect; inconclusive = small, poorly fitted or top-dose-only effect; inactive = flat fitted curve, though single readings scatter.

assay: qHTS for Inhibitors of human tyrosyl-DNA phosphodiesterase 1 (TDP1): qHTS in cells in presence of CPT; conditions: chicken DT40 Tdp1-/-;hTDP1 cells + 20 nM CPT, ATP luminescence, 48 h; series mostly up to 46.2 µM; also: nearly all actives have a fitted effect of over 55% in size
Outline: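 Cell growth measured by CellTiter-Glo luminescence after a minimum 48 h, 37 C compound exposure with 20 nM CPT in Tdp1-knockout DT40 cells stably expressing hTDP1, seeded 400/well; qHTS titration format.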
Potency is read from the fitted curve at half-maximal effect.

| Structure (SMILES) | Potency |
| --- | --- |
| N#C/C(=C\c1cccnc1)C(=O)Nc1ccc(SC(F)F)cc1 | inactive |
| CN(C(=O)CSc1nnc(C2CC2)n1C)C1CCCc2ccccc21 (configuration not stated) | inactive |
| CCc1ccccc1N1CC(c2nc3ccccc3n2CCCCOc2ccccc2)CC1=O (configuration not stated) | inactive |
| O=C(CO/N=C/c1ccc(OC(F)F)cc1)NCc1ccc(F)cc1 | inactive |
| Cc1ccc(C(C)NC(=O)Cn2nc(C)c([N+](=O)[O-])c2C)cc1 (configuration not stated) | inactive |
| CC(C)n1c(=O)[nH]c2cc(C(=O)Nc3ccccc3)ccc21 | inactive |
| CN(C)CCOc1cccc(Br)c1 | inactive |
| O=C(Nc1ncc2c(n1)-c1ccccc1OC2)c1ccc(Cl)cc1 | inactive |
| CCOc1ncccc1C(=O)OCC(=O)N1c2ccccc2CC1C (configuration not stated) | inactive |
| Cc1nc2cc(NC(=O)[C@@H]3C[C@@H](Sc4ccccn4)CN3Cc3ccccc3C)ccc2s1 | inactive |
| CCn1c(SCC(=O)N/N=C/c2ccccc2OCC(=O)O)nnc1-c1ccc(C(C)(C)C)cc1 | inactive |
| Cc1cc2oc(=O)cc(CN(C)Cc3ccccc3)c2cc1Cl | inactive |
| O=C(NC1CCCCC1)C1CCC(CNS(=O)(=O)c2ccccc2)CC1 (configuration not stated) | inactive |
| CC(C)Oc1ccc(CCc2n[nH]c(=S)n2Cc2ccccc2)cc1 | 25.9 µM (active) |
| C=CCNC(=S)NNC(=O)c1ccc(Br)o1 | inactive |
| O=C(OCCN1CCOCC1)C1(c2ccccc2)CCCCC1 | inactive |
| CSc1nc2c(c(=O)[nH]1)C(c1cccc(Cl)c1Cl)CC(=O)N2 (configuration not stated) | inactive |
| N#Cc1cccc(NC(=O)CN2CCCCCC2)c1 | inactive |
| CC(=O)c1ccc(OCCN2CCOCC2)cc1 | inactive |
| NC(N)=N/N=C/c1ccc(OCc2ccc(Cl)cc2Cl)cc1 | 25.9 µM (active) |
| CC(=O)NC(Cc1c[nH]c2ccccc12)C(=O)O (configuration not stated) | inactive |
| COc1ccc(NC(=O)C(CC(C)C)NS(=O)(=O)c2ccc3c(c2)CCN3C(C)=O)cc1OC (configuration not stated) | inactive |
| N#C/C(=C(/O)COC(=O)COc1ccc(Cl)cc1)c1nc2ccccc2[nH]1 | 4.11 µM (active) |
| CCOC(=O)c1c(C)[nH]c(C(=O)OCC(=O)N2CCCC2=O)c1C | inactive |
| COc1ccc(OC)c(Cc2nnc(CCC(=O)NC3CCCC3)o2)c1 | inactive |
| CCCc1cc(=O)[nH]c2nnc(SCC(=O)Nc3nnc(SCC)s3)n12 | inactive |

| Structure (SMILES) | Potency |
| --- | --- |
| CCN1CC(CN(C)Cc2nc(-c3ccc(Cl)cc3)no2)CC1=O (configuration not stated) | 16.4 µM (active) |
| O=C(NC1CCCC1)C(c1ccccn1)N(C(=O)c1csnn1)C1CCCC1 (configuration not stated) | inactive |
| Cc1nnc(SCC(=O)N2CCOCC2)[nH]c1=O | inactive |
| CCN1CCc2nc(NC(=O)c3cc(F)c(F)cc3Cl)sc2C1 | inactive |
| COc1ccc(Cc2nc3ccc(C(=O)NCc4ccccc4Cl)cc3o2)cc1 | 16.4 µM (active) |
| Cc1cccn2c(=O)c(C(=O)NC(C)c3ccccc3)cnc12 (configuration not stated) | inactive |
| c1cnc(Nc2nc(-c3ccc4ccccc4c3)cs2)nc1 | 29.1 µM (active) |
| Cc1cc(/C=C2\SC(=Nc3ccc(N4CCOCC4)cc3)N(C)C2=O)c(C)n1-c1cccnc1 | inactive |
| COc1ccc(N(CC(=O)NCCSCc2cccc(Cl)c2)S(C)(=O)=O)cc1 | inactive |
| CN1CCN(CC(=O)Nc2cccc([N+](=O)[O-])c2)CC1 | inactive |
| COc1cc2c(cc1OC)CN(CC(=O)Nc1ccc(F)cc1)CC2 | inactive |
| COc1ccc(-c2nc3n(c(=O)c2C#N)CCS3)c(OC)c1 | inactive |
| Cc1ccc2nc(SCC(=O)N3CC(C)OC(C)C3)nc(=O)n2c1 (configuration not stated) | inactive |
| Cc1ccsc1/C=N/NC(=O)Cc1cc(=O)[nH][nH]1 | inactive |
| Cc1ccc(NNC(=O)c2cccs2)cc1Cl | inactive |
| CC(CC(=O)N1CCN(c2ccccc2)CC1)S(=O)(=O)c1ccc2c(c1)NC(=O)CS2 (configuration not stated) | 23.1 µM (active) |
| O=C1OCC2=C1C(c1ccc(Cl)cc1)c1cc3c(cc1O2)OCO3 (configuration not stated) | 29.1 µM (active) |
| O=S(=O)(NC1CCCCC1N1CCC(O)CC1)c1ccc(Cl)cc1 (configuration not stated) | inactive |
| Cc1nn(CC(=O)NCc2ccccn2)c(C)c1[N+](=O)[O-] | inactive |
| Cc1ccc(C2(C(F)(F)F)N=C3Sc4cc(C)cc(C)c4N3C(=O)N2)cc1 (configuration not stated) | inactive |
| CC(C)CNc1ncnc2c1nnn2C | inactive |
| CCN(C(=O)COc1ccc(C(=O)c2ccccc2)cc1)c1ccccc1 | 18.4 µM (active) |
| COCCn1c(C)cc(C(=O)CSc2nc3ccccc3c(=O)n2C(C)COC)c1C (configuration not stated) | 20.6 µM (active) |
| CCCCN(CCCC)CCCNC(=O)CN1C(=O)COc2ccc(S(=O)(=O)N3CCC(C)CC3)cc21 | 18.4 µM (active) |
| COc1cc(OC)nc(N/N=C(\c2ccccc2)c2ccncc2)n1 | inactive |
| CC1(c2ccccc2)NC(=O)N(CC(=O)N2CC(=O)Nc3ccccc32)C1=O (configuration not stated) | inactive |
